Out of some 360,000 compounds screened, about 1,800 (0.5%) were called active. This is one part of a sample in which actives are shown more often than they occur. Unmarked numbers belong to inactive results.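 Rule for the calls: active = interference check ratio from 0.5 to 1.5 plus GFP to RFP signal ratio inhibition reaching or exceeding a fixed threshold (cut at about 30% in these data, passing the limit was not always enough); inactive = the rest.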

The nature of the test: suppressors of acrylamide-induced Pgst-4::GFP reporter in worms, primary screen, SKN-1 inhibitor project, whole organism, uHTS, GFP/RFP fluorescence ratio, strain VP596 (AID 624304). The note with it: C. elegans VP596 Pgst-4::GFP/RFP ratio, 24 h, at 21.8 µM, stronger effect = higher value.
In general, inhibition refers to the drop in the measured response relative to a control, in per cent. In the case of `CCC(=O)Nc1c(C)n[nH]c1C`, the inhibition is -5.42%.
In the case of `CS(=O)(=O)N(CC(O)Cn1c2ccccc2c2ccccc21)c1cccc2ccccc12` (stereo unspecified) it was 5.96%; in that of `CC1(C(=O)NS(=O)(=O)c2cccs2)CCN1C(=O)Cc1ccc(-c2ccccc2)cc1` (stereo unspecified), 35.1% (active).
Next, `Cn1c(=NC(=O)C2CC2)sc2cc(F)cc(F)c21`: 38% (active).
In the case of `O=C(NCCCN1CCOCC1)C1CCCN(S(=O)(=O)N2CCCCC2)C1` (stereo unspecified) it was 6.87%; in that of `CCNc1nc(NC(C)C)nc(N2CC(=O)N(CC(=O)OCC)C2=N)n1`, 3.01%; in that of `CCCCCCCCCCCCN1C(=O)CSC1c1cccnc1` (stereo unspecified), -6.65%.
`COc1cccc(CNc2nc(NCc3ccccc3OC)nc3ccsc23)c1`: the inhibition was 43.2% (active).
Next, `COc1ccc(N2C(=O)C(CC(=O)Nc3ccc(F)cc3)N(CCc3cccs3)C2=O)cc1` (stereo unspecified): -3.33%.
Next, `CN1CCN(S(=O)(=O)c2ccc(NC(=O)c3ccco3)cc2)CC1`: 13.7%; `CN1CCN(S(=O)(=O)c2ccc(N3CCN(c4ccccc4O)CC3)c([N+](=O)[O-])c2)CC1`: -7.8%.
Next, `COc1ccc(C(=O)N/N=C(\C)CC(=O)Nc2ccc(Cl)cn2)cc1`: 3.73%; `CCOc1ccc(-c2nnc(-c3ccco3)o2)cc1`: 58.1% (active); `COC(=O)c1ccccc1N=NNc1ccc([N+](=O)[O-])cc1`: 20.6%.
`O=C(/C=C/c1ccco1)NC(=S)N1CCCCC1`: the inhibition was 11.9%.
Next, `CC1Cc2ccccc2N1C(=O)CSc1nc2ccccc2o1` (stereo unspecified): 30.1% (active); `O=C(C1CCCO1)N1CCN(C(=O)C23CC4CC(CC(C4)C2)C3)CC1` (stereo unspecified): 24.4%.
Next, `C=C(C)Cn1c(N2CCN(CC)CC2)nc2c1c(=O)[nH]c(=O)n2C`: 16.3%; `COc1ccnc2c1c(=O)n(Cc1cccc(F)c1)c(=O)n2C`: 13.9%.
Next, `CC1CN(c2nc(Nc3ccccc3)nc(N)c2[N+](=O)[O-])CC(C)O1` (stereo unspecified): 38% (active).
Take `CCOc1ccc(N2C(=O)/C(=C/c3ccc(C)o3)N(C)C2=S)cc1`: the inhibition was -1.02%.
Next, `COc1ccc2oc(N)nc2c1`: 3.43%; `CCC(=O)Nc1ccc(S(=O)(=O)Nc2c(NC)c3ccccc3oc2=O)cc1`: 9.74%; `COc1ccc(C(=O)NC(=S)Nc2ccccc2N2CCN(S(C)(=O)=O)CC2)cc1OC`: 41% (active).
For the compound `Cc1ccc(-c2nc3ccc(Br)cn3c2Cc2ccccc2C(F)(F)F)cc1`, the inhibition was 35.2% (active).
Regarding `CCCC(=O)N1CCC1(C)C(=O)NCc1ccc(C(C)C)cc1` (stereo unspecified), the inhibition is 14.8%.
In the case of `Cc1ccc(C)c(NC(=O)COC(=O)c2nn(C)c(=O)c3ccccc23)c1` it was 0.693%; in that of `CC(Cc1cccs1)N(Cc1ccc(Cl)cc1)C(=O)c1ccncc1` (stereo unspecified), 8.76%.
In the case of `COc1ccccc1N1CCN(CC(=O)Nc2ccnn2C2CCCC2)CC1` it was -9.67%.
In the case of `Cc1oc(-c2ccccc2F)nc1CS(=O)CC(=O)NCCN1CCCCC1C` (stereo unspecified), the inhibition is 5.11%.
Next, `CC(C)c1ccc(NC(=O)COC(=O)c2ccc(CN3CCCC3=O)cc2)cc1`: -1.54%.
Next, `CCOC(=O)N1CCN(C(=O)c2ccc(CN(c3ccc(C)c(C)c3)S(C)(=O)=O)cc2)CC1`: 6.59%; `O=C(OCC(=O)N1CCCC1=O)c1cc(S(=O)(=O)N2CCOCC2)ccc1Cl`: 6.4%; `Cc1cccc(CN2CCN(Cc3cnn(-c4ccccc4F)c3)CC2CCO)n1` (stereo unspecified): -14.6%.
Next, `CCc1ccc(-c2nc(SCC(=O)NC3CCCC3)n[nH]2)cc1`: 3.3%; `CN1OC[C@@H]2CN(C(=O)c3ccc(-c4ccccc4)cc3)[C@H](c3ccc(-c4cccc(F)c4)cc3)C[C@@H]21`: -1.35%.

Values taken from PubChem BioAssay AID624304 (Sanford-Burnham Center for Chemical Genomics, 2012).
